# Key:
# Experiment in all cases: DAPPL (digital affinity profiling via proximity ligation, sequencing); 10 mM Tris-HCl pH 7.5, 50 mM NaCl, 1 mM DTT, 4% glycerol, room temperature, 30 min; GST-TFs on glutathione beads, 16-mer random dsDNA library, 0.1% formaldehyde crosslink after washing; high values mean tight binding
# FLI1 = target: T1, FLI1 (Homo sapiens, UniProt Q01543 1-452); conditions: protein: recombinant; tags: N-terminal GST; dsDNA, one strand shown
# T1 sequence: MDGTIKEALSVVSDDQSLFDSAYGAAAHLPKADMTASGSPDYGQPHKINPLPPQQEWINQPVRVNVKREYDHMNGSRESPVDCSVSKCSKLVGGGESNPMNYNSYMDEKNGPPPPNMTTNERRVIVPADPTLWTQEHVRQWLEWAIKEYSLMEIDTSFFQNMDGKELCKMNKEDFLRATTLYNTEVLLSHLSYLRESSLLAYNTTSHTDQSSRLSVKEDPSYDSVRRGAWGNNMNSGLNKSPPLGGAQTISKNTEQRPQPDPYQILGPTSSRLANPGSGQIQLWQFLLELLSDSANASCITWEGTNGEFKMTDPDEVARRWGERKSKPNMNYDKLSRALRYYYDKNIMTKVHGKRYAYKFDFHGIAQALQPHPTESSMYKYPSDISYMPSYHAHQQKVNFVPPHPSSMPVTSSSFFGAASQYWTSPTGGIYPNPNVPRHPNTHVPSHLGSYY
# Summary of the method: (§1)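 Pools of DNA-barcoded human transcription factors, expressed in yeast as GST fusions on glutathione beads and combined with a tag-only sample, were incubated with 200 nmole of a 16-mer random double-stranded DNA library. Incubation took 30 min at room temperature in Tris/NaCl/DTT/glycerol buffer and was followed by washing, 0.1% formaldehyde crosslinking, proximity ligation (BsaI/T4 ligase, 1 h, 37 °C), PCR amplification and sequencing on an Illumina NextSeq500. Binding signal is the ratio of a hexamer's read frequency for a factor to its frequency for the tag-only sample.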
# ELK1 = target: T2, ELK1 (Homo sapiens, UniProt P19419 1-428); conditions: protein: recombinant; tags: N-terminal GST; dsDNA, one strand shown
# T2 sequence: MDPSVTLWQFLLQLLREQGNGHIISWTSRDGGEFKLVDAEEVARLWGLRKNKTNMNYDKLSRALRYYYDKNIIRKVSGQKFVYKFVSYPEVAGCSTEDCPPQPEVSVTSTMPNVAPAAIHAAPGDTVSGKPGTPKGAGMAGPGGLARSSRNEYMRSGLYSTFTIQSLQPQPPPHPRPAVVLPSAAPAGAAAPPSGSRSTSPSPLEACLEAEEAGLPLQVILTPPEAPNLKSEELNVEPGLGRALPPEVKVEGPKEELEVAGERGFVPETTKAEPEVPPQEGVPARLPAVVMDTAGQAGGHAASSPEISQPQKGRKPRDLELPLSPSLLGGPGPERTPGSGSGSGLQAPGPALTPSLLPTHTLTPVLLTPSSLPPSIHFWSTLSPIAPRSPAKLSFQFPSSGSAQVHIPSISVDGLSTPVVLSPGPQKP
# Summary of the method: as §1
# GABPA = target: T3, GABPA (Homo sapiens, UniProt Q06546 1-454); conditions: protein: recombinant; tags: N-terminal GST; dsDNA, one strand shown
# T3 sequence: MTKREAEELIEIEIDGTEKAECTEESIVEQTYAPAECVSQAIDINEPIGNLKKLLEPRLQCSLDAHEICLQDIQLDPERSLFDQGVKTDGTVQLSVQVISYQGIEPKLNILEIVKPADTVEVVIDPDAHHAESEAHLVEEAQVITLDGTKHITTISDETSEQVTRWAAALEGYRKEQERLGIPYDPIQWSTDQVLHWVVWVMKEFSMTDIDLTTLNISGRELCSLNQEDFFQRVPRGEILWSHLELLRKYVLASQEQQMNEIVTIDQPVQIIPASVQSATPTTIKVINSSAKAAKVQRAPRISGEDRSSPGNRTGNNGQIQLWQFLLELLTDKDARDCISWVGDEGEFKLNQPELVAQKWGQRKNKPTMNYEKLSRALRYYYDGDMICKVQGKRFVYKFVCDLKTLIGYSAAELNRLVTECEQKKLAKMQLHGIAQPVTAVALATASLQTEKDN
# Summary of the method: as §1
# ERG = target: T4, ERG (Homo sapiens, UniProt P11308 1-479); conditions: protein: recombinant; tags: N-terminal GST; dsDNA, one strand shown
# T4 sequence: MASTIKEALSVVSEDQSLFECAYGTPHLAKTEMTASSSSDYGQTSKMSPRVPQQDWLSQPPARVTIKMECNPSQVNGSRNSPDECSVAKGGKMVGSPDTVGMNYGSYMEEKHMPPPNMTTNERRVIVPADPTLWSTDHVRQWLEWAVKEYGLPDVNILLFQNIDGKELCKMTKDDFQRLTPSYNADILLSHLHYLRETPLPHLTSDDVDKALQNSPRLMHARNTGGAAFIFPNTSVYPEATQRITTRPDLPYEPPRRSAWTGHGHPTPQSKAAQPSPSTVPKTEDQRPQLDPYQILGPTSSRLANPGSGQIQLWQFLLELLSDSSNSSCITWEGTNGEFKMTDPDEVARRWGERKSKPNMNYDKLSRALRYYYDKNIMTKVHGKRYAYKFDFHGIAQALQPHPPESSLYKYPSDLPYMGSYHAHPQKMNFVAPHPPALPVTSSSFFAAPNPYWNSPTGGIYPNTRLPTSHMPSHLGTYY
# Summary of the method: as §1
# ELF1 = ELF1 (Homo sapiens, UniProt P32519 1-619); conditions: protein: recombinant; tags: N-terminal GST; dsDNA, one strand shown
# Sequence of ELF1 (P32519 whole entry): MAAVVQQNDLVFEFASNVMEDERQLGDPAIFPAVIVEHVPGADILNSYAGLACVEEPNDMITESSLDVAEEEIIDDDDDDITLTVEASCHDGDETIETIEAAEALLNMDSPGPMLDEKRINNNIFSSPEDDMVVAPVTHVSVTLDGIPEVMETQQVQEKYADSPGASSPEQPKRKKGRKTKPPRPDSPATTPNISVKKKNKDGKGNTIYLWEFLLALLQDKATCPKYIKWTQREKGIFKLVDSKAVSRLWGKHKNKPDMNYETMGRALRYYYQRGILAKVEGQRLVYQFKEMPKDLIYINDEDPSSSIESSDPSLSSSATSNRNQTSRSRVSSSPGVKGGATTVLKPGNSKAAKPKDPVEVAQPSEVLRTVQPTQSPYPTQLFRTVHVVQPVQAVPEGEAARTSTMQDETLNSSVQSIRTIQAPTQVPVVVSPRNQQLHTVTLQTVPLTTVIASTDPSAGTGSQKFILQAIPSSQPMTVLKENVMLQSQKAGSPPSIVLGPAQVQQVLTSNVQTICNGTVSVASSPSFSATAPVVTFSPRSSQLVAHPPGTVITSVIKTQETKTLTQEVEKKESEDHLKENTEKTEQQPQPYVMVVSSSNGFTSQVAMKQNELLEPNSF
# Summary of the method: as §1
# EHF = target: T5, EHF (Homo sapiens, UniProt Q9NZC4 1-300); conditions: protein: recombinant; tags: N-terminal GST; dsDNA, one strand shown
# T5 sequence: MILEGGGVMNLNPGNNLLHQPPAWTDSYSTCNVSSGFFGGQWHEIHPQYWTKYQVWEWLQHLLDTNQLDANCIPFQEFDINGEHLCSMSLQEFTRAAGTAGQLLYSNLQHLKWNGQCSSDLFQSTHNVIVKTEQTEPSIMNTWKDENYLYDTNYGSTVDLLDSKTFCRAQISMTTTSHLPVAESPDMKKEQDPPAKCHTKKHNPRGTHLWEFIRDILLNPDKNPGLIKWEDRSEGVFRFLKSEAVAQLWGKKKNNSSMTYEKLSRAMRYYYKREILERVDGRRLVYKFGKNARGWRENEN
# Summary of the method: as §1
# SPI1 = SPI1 (Homo sapiens, UniProt P17947 1-270); conditions: protein: recombinant; tags: N-terminal GST; dsDNA, one strand shown
# Summary of the method: as §1
# SPIB = SPIB (Homo sapiens, UniProt Q01892 1-262); conditions: protein: recombinant; tags: N-terminal GST; dsDNA, one strand shown
# Sequence of SPIB (Q01892 whole entry): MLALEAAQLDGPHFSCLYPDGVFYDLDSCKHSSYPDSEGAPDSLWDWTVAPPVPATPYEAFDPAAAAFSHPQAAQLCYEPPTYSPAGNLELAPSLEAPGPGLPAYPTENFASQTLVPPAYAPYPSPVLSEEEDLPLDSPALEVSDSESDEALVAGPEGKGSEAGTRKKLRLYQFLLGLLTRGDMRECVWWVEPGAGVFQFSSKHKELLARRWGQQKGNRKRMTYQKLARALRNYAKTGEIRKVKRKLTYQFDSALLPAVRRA
# Summary of the method: as §1
# ELK3 = target: T6, ELK3 (Homo sapiens, UniProt P41970 1-407); conditions: protein: recombinant; tags: N-terminal GST; dsDNA, one strand shown
# T6 sequence: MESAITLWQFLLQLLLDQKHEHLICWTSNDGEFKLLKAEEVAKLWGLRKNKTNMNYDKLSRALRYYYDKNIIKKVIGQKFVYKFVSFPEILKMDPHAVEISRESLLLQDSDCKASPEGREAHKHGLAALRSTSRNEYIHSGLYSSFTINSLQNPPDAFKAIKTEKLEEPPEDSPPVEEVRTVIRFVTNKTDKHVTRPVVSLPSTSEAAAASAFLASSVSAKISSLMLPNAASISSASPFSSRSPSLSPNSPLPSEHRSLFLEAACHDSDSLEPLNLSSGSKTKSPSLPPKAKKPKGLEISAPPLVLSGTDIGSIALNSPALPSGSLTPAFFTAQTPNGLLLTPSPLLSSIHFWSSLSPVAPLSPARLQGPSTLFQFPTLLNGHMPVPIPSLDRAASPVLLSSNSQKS
# Summary of the method: as §1
# FEV = target: T7, FEV (Homo sapiens, UniProt Q99581 1-238); conditions: protein: recombinant; tags: N-terminal GST; dsDNA, one strand shown
# T7 sequence: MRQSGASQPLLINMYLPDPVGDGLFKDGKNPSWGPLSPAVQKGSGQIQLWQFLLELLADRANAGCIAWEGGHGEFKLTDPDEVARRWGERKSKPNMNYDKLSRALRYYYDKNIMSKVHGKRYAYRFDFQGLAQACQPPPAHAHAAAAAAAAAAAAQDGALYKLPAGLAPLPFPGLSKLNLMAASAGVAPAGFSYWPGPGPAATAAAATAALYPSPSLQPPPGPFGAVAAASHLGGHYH
# Summary of the method: as §1
# ETV5 = ETV5 (Homo sapiens, UniProt P41161 1-510); conditions: protein: recombinant; tags: N-terminal GST; dsDNA, one strand shown
# Sequence of ETV5 (P41161 whole entry): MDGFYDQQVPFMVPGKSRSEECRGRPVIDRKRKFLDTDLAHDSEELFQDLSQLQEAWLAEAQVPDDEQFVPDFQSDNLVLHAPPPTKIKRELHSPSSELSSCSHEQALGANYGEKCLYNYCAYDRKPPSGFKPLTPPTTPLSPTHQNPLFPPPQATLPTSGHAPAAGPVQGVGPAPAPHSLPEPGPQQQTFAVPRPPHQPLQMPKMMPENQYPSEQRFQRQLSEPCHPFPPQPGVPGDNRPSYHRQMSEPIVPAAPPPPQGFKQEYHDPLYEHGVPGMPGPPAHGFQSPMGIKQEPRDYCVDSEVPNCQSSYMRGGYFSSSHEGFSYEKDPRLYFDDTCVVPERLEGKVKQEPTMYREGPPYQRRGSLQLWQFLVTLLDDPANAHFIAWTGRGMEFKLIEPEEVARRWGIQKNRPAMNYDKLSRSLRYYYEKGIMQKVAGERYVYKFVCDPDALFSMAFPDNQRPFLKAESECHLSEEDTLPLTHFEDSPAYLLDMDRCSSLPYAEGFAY
# Summary of the method: as §1
# HSF1 = HSF1 (Homo sapiens, UniProt Q00613 1-529); conditions: protein: recombinant; tags: N-terminal GST; chain copies: 3; dsDNA, one strand shown
# Sequence of HSF1 (Q00613 whole entry): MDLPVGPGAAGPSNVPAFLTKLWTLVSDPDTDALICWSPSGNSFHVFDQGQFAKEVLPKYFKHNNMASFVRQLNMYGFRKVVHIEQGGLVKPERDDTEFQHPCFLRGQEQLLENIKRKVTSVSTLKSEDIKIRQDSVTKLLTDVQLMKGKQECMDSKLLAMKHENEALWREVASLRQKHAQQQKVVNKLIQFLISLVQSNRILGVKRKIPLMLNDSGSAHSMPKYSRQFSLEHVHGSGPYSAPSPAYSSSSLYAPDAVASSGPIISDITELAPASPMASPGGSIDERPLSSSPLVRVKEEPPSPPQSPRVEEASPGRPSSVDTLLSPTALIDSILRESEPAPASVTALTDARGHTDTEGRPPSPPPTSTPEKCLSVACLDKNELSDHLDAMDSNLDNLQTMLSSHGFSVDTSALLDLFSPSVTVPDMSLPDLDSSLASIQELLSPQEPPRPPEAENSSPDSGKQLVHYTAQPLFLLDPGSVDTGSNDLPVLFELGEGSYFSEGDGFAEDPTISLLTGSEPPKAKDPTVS
# Summary of the method: as §1
# SPIC = target: T8, SPIC (Homo sapiens, UniProt Q8N5J4 1-248); conditions: protein: recombinant; tags: N-terminal GST; dsDNA, one strand shown
# T8 sequence: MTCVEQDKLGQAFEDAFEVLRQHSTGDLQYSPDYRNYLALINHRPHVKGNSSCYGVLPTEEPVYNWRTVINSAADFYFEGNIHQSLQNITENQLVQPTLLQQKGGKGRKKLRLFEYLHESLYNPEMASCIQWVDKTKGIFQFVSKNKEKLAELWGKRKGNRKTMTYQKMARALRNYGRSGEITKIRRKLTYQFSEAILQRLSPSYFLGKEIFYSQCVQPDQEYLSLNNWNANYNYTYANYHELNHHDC
# Summary of the method: as §1
# ELF4 = ELF4 (Homo sapiens, UniProt Q99607 1-663); conditions: protein: recombinant; tags: N-terminal GST; dsDNA, one strand shown
# Sequence of ELF4 (Q99607 whole entry): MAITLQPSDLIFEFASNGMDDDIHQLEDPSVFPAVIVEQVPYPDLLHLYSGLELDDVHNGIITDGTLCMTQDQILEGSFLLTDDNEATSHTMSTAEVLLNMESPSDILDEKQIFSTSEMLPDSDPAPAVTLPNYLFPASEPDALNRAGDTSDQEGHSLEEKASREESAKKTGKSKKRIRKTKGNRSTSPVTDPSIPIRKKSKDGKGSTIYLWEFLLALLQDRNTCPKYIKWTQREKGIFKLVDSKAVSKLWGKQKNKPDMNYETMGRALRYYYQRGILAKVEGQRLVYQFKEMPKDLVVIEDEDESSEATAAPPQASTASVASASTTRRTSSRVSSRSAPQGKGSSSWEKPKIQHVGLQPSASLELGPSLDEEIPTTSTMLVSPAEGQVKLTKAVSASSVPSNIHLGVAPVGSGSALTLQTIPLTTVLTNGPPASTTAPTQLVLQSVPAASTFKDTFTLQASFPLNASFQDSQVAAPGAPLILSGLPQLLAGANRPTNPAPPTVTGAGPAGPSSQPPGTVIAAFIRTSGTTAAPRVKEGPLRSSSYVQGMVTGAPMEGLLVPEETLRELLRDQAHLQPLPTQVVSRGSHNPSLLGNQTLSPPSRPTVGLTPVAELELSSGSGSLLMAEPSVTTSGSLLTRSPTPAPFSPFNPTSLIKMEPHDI
# Summary of the method: as §1
# ELK4 = target: T9, ELK4 (Homo sapiens, UniProt P28324-2 1-405); conditions: protein: recombinant; tags: N-terminal GST; dsDNA, one strand shown
# T9 sequence: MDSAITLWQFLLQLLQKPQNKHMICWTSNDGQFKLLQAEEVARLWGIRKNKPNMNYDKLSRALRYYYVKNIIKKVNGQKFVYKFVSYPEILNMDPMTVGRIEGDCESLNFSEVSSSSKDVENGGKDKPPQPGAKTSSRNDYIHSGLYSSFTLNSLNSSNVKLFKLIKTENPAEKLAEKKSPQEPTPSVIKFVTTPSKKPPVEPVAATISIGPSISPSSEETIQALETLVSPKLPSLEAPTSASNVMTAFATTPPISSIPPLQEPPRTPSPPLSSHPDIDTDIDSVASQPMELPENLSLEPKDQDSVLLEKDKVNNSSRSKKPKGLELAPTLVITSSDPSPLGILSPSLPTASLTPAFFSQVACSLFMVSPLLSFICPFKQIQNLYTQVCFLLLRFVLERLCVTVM
# Summary of the method: as §1
# ETV2 = target: T10, ETV2 (Homo sapiens, UniProt O00321 1-342); conditions: protein: recombinant; tags: N-terminal GST; dsDNA, one strand shown
# T10 sequence: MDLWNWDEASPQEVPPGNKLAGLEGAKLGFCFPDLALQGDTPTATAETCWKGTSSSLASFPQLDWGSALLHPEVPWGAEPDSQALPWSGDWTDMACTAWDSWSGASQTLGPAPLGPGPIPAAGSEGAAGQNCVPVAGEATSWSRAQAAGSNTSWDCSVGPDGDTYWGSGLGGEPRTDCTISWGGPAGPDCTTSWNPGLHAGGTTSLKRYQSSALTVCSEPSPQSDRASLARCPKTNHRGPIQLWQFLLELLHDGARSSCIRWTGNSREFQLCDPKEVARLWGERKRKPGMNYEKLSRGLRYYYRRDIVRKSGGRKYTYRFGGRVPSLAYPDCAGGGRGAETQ
# Summary of the method: as §1
# ELF3 = target: T11, ELF3 (Homo sapiens, UniProt P78545 1-371); conditions: protein: recombinant; tags: N-terminal GST; dsDNA, one strand shown
# T11 sequence: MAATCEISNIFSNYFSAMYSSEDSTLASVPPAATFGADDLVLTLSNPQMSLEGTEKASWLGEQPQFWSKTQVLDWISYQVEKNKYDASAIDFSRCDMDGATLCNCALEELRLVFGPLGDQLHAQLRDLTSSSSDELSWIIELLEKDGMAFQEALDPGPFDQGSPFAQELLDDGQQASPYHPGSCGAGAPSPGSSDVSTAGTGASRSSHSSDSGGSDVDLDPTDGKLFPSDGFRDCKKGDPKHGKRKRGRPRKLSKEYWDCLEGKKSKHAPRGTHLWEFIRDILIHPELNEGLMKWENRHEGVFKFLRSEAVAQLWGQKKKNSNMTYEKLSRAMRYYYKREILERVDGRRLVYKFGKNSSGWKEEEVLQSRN
# Summary of the method: as §1
# CRX = CRX (Homo sapiens, UniProt O43186 1-299); conditions: protein: recombinant; tags: N-terminal GST; dsDNA, one strand shown
# Sequence of CRX (O43186 whole entry): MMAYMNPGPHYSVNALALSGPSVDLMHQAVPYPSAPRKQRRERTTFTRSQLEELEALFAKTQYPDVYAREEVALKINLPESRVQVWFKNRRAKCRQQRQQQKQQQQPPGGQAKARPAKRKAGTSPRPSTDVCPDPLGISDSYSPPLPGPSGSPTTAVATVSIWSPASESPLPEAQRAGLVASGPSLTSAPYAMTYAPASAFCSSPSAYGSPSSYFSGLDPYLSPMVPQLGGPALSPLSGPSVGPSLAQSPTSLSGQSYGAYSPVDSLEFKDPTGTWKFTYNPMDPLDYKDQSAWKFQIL
# Summary of the method: as §1
# ETV1 = ETV1 (Homo sapiens, UniProt P50549 1-477); conditions: protein: recombinant; tags: N-terminal GST; dsDNA, one strand shown
# Sequence of ETV1 (P50549 whole entry): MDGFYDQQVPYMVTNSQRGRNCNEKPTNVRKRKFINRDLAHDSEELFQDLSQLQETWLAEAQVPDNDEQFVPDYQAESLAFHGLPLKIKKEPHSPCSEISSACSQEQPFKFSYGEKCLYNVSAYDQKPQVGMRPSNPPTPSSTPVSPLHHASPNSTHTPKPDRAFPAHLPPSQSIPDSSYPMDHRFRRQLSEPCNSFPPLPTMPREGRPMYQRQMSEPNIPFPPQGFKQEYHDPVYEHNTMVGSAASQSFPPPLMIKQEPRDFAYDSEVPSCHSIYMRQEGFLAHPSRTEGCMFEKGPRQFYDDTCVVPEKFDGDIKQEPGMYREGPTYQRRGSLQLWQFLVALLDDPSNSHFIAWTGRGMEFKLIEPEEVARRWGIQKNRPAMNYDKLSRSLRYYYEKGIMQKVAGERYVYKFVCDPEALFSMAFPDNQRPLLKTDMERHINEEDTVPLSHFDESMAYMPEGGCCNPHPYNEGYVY
# Summary of the method: as §1
sequence,measurement,setting,value
AGCTTT,binding signal,FLI1,"1.21 fold enrichment (6-mer frequency, TF over GST control)"
same,binding signal,ELK1,"1.2 fold enrichment (6-mer frequency, TF over GST control)"
same,binding signal,GABPA,"1.13 fold enrichment (6-mer frequency, TF over GST control)"
same,binding signal,ERG,"1.12 fold enrichment (6-mer frequency, TF over GST control)"
same,binding signal,ELF1,"1.2 fold enrichment (6-mer frequency, TF over GST control)"
same,binding signal,EHF,"1.11 fold enrichment (6-mer frequency, TF over GST control)"
same,binding signal,SPI1,"1.16 fold enrichment (6-mer frequency, TF over GST control)"
same,binding signal,SPIB,"1.04 fold enrichment (6-mer frequency, TF over GST control)"
same,binding signal,ELK3,"1.13 fold enrichment (6-mer frequency, TF over GST control)"
same,binding signal,FEV,"1.08 fold enrichment (6-mer frequency, TF over GST control)"
same,binding signal,ETV5,"1.18 fold enrichment (6-mer frequency, TF over GST control)"
same,binding signal,HSF1,"1.43 fold enrichment (6-mer frequency, TF over GST control)"
same,binding signal,SPIC,"1.03 fold enrichment (6-mer frequency, TF over GST control)"
same,binding signal,ELF4,"1.15 fold enrichment (6-mer frequency, TF over GST control)"
same,binding signal,ELK4,"1.28 fold enrichment (6-mer frequency, TF over GST control)"
same,binding signal,ETV2,"1.23 fold enrichment (6-mer frequency, TF over GST control)"
same,binding signal,ELF3,"1.45 fold enrichment (6-mer frequency, TF over GST control)"
same,binding signal,CRX,"1.81 fold enrichment (6-mer frequency, TF over GST control)"
same,binding signal,ETV1,"1.1 fold enrichment (6-mer frequency, TF over GST control)"
